The supplement of paper PMC6555819

Experiments:
Assay in all cases: PBM binding z-score (relative to random genomic background probes); higher = stronger binding; sequences stand for … in GC…GCGATTGACAGCGTAGAATGAAGG
[1] = tested on: FXR:RXRa (NR concentration 270 nM, RXRa partner concentration 90 nM)
Summary of the method: (§1)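 The probes on custom Agilent 4×180K protein-binding microarrays were double-stranded, with 34-nt variable regions bearing direct-repeat seeds, single-nucleotide variants, half-site ablations and random human genomic background sequences. Incubation lasted 1 h with ligand-free nuclear receptor dimers in PBS pH 7.4, 2% milk, 0.02% Triton X-100, 1 mM DTT, 0.2 mg/mL BSA and 0.4 mg/ml salmon testes DNA. Antibodies against each partner (one per run) detected bound dimers, and fluorescence scans were regression-normalized. Binding z-scores take the random background probes as reference.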

[2] = tested on: LXRa:RXRa (NR concentration 270 nM, RXRa partner concentration 90 nM)
Summary of the method: as §1

[3] = tested on: LXRa homodimer (NR concentration 270 nM)
Summary of the method: as §1

[4] = tested on: LXRb:RXRa (NR concentration 270 nM, RXRa partner concentration 90 nM)
Summary of the method: as §1

[5] = tested on: LXRb homodimer (NR concentration 270 nM)
Summary of the method: as §1

[6] = tested on: PPARa:RXRa (NR concentration 270 nM, RXRa partner concentration 90 nM)
Summary of the method: as §1

[7] = tested on: PPARg:RXRa (NR concentration 180 nM, RXRa partner concentration 90 nM)
Summary of the method: as §1

[8] = tested on: PPARg:RXRa 270nM:90nM, anti-RXR (NR concentration 270 nM, RXRa partner concentration 90 nM)
Summary of the method: as §1

[9] = tested on: PPARg:RXRa 30nM:10nM, anti-RXR (NR concentration 30 nM, RXRa partner concentration 10 nM)
Summary of the method: as §1

[10] = tested on: PPARg:RXRa 90nM:30nM, anti-RXR (NR concentration 90 nM, RXRa partner concentration 30 nM)
Summary of the method: as §1

[11] = tested on: PPARg:RXRa DBDmut IVT, anti-RXR (DBD mutation: RXRa K156A/R161A, NR concentration 270 nM, RXRa partner concentration 90 nM)
Summary of the method: as §1

[12] = tested on: PPARg:RXRa IVT, anti-PPARg (NR concentration 270 nM, RXRa partner concentration 90 nM)
Summary of the method: as §1

[13] = tested on: PPARg DBDmut:RXRa IVT, anti-PPARg (DBD mutation: PPARg1 K132A/R137A, NR concentration 270 nM, RXRa partner concentration 90 nM)
Summary of the method: as §1

[14] = tested on: PPARg DBDmut IVT, anti-PPARg (DBD mutation: PPARg1 K132A/R137A, NR concentration 270 nM)
Summary of the method: as §1

[15] = tested on: PPARg homodimer (NR concentration 180 nM)
Summary of the method: as §1

[16] = tested on: PXR:RXRa (NR concentration 270 nM, RXRa partner concentration 90 nM)
Summary of the method: as §1

[17] = tested on: PXR homodimer (NR concentration 270 nM)
Summary of the method: as §1

[18] = tested on: RARa:RXR (NR concentration 270 nM, RXRa partner concentration 90 nM)
Summary of the method: as §1

[19] = tested on: RARa homodimer (NR concentration 270 nM)
Summary of the method: as §1

[20] = tested on: RARb:RXRa (NR concentration 270 nM, RXRa partner concentration 90 nM)
Summary of the method: as §1

Sequence	PBM binding z-score [1]	PBM binding z-score [2]	PBM binding z-score [3]	PBM binding z-score [4]	PBM binding z-score [5]	PBM binding z-score [6]	PBM binding z-score [7]	PBM binding z-score [8]	PBM binding z-score [9]	PBM binding z-score [10]	PBM binding z-score [11]	PBM binding z-score [12]	PBM binding z-score [13]	PBM binding z-score [14]	PBM binding z-score [15]	PBM binding z-score [16]	PBM binding z-score [17]	PBM binding z-score [18]	PBM binding z-score [19]	PBM binding z-score [20]
GCTATTAGTTGAAAGGGCAACCGAATGATTCTCG	0.555	0.733	0.435	0.971	0.134	2.33	2.9	4.29	2.39	4.05	0.456	1.11	0.0571	0.432	1.15	0.708	0.108	1.38	0.652	2
AATACAGGGTCATCGTAGGCCATAGTACGCACAG	7.3	6.74	3.23	4.97	1.39	6.02	6.89	6.05	2.98	4.83	3	4.39	3	2.05	3.8	5.45	0.773	5.17	0.832	4.27
CCTAGCCGGCCAGGGTCACTCAAGCATTTCGCTT	2.27	1.64	-0.316	2.03	-0.922	2.97	0.0332	0.958	-0.474	0.121	-0.601	0.147	-1.32	-1.69	0.756	2.84	-0.583	3.45	-0.658	2.56
CCGACTGGGGCAAGGTGACCATAACGCACAGCCA	-0.279	-0.424	-0.369	-0.293	-1.35	0.808	1.99	1.81	-0.0516	0.949	2.69	3.79	-0.323	-0.812	0.0642	-0.346	-0.578	-0.0197	-0.0269	1.14
CAAACTAGGTCAAGCGGTCAAAGTCCGCTTCCCG	5.13	4.54	4.1	2.97	0.774	5.57	8.35	7.55	5.13	7.38	8.54	8.61	4.37	1.14	3.03	2.21	0.102	3.33	0.747	4.62
ACTATTAGTTGACTTAGGGCAACAGATACGACGC	0.0788	0.0659	0.494	0.0147	0.162	-0.0178	0.94	0.32	0.494	0.163	0.146	0.696	1.18	1.49	0.262	0.159	0.123	0.356	0.66	0.851
